# GPR151 activ: human GPR151 activation | Q8TDV0 | PathHunter beta-arrestin GPR151 cells, luminescence | activation, % at 11.2 µM | actives 1% (n = 650,000); in the data active = activation above about 4.9%;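 also: 0% = median of compound wells and 100% = cells with positive control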
# Target sequence (Q8TDV0 whole entry, looked up): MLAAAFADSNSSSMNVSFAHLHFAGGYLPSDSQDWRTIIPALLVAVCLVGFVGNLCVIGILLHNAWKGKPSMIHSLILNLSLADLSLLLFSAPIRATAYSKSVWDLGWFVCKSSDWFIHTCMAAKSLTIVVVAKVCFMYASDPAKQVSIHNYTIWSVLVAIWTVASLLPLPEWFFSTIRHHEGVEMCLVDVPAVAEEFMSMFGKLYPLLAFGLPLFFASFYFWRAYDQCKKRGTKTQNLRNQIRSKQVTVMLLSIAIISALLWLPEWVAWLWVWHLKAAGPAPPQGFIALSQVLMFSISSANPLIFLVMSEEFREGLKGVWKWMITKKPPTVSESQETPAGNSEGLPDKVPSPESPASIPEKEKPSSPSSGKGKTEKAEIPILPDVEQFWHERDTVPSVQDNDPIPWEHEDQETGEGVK
# MITF primary: blocks human microphthalmia-associated transcription factor | AlphaScreen MITF homodimerization, bead proximity signal | O75030 | actives 0.91% (n = 650,000) | inhibition, % at 2.6 µM | AID 1259374; in the data active = inhibition above about 50%;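 also: 0% = vehicle wells with protein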
# FBW7 act: human FBW7 E3 ligase activation, primary screen; actives 0.13% (n = 650,000); AID 1259310; AlphaScreen FBW7–phospho-cyclin E peptide binding, activator screen; normalized activity (activation), % at 26.1 µM; Q969H0; in the data active = normalized activity above about 1.9%;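 also: purified mutant Fbw7 with reduced substrate affinity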
# TEAD-YAP block: TEAD-YAP interaction inhibition; HEK-TIYL cells, TEAD-Gal4/YAP UAS-luciferase luminescence; inhibition, % at 9.12 µM; actives 1.4% (n = 640,000); AID 1259422; in the data active = inhibition above about 32%;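 also: 0% = median of test compound wells and 100% = reference inhibitor wells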
# An asterisk follows results filed as active. Hits are enriched below; roughly 3.5% of the tested compounds scored in any of these assays.
SMILES,GPR151 activ,MITF primary,FBW7 act,TEAD-YAP block
CC(=O)c1ccc2c(c1)C1C=CCC1C(c1ccc(C(=O)O)cc1)N2 (configuration not stated),1,67*,-1,-3
O=C(CCNC(=O)c1ccc([N+](=O)[O-])cc1)OCC(=O)c1ccc2c(c1)-c1ccccc1C2,-2,14,0,-5
COC(=O)c1ccc2c(c1)C(=O)/C(=C/c1cccc(O)c1)O2,-2,13,0,42*
O=C(O)c1ccc2c(c1)C1C=CCC1C(c1cccc3ccccc13)N2 (configuration not stated),0,23,0,49*
O=C(NCc1ccco1)c1ccc(N2CC3CC(C2)c2cccc(=O)n2C3)c(NC(=O)c2ccncc2)c1 (configuration not stated),0,2,0,45*
CC(C)N(CCNc1nc(Nc2cnccn2)nc2c1ncn2-c1ccsc1)C(C)C,-1,4,0,39*
Cc1nc(C)n(-c2ccc(Nc3cc(-c4nn(-c5ccccc5C#N)cc4-c4ccccc4)ccn3)cc2)n1,-2,19,0,33*
CC(C)N(CCNc1ccnc(-c2csc3ccccc23)n1)C(C)C,-1,3,0,-9
C/C=C/COC(=O)C1=C(C)NC(=O)NC1c1ccccc1Cl (configuration not stated),1,-2,1,47*
COc1ccc(I)cc1S(=O)(=O)N1CCN(Cc2ccccc2)CC1,1,3,0,4
O=C(NC1CC1)c1ccc(-c2nc(NCCc3ccc(O)cc3)c3ncn(-c4ccsc4)c3n2)cc1,1,6,0,58*
O=C(N/N=C/c1ccccc1O)C(=O)Nc1ccccn1,0,61*,-2,-16
COc1cc(Nc2nc(C)cc(Nc3ccc(NC(C)=O)cc3)n2)cc(OC)c1OC,1,15,0,-1
C=CCOc1ccccc1/C=C/c1[nH]c(=O)[nH]c(=O)c1[N+](=O)[O-],0,-10,0,3
C/C(=N/NC(=O)c1ccccc1)C1CC1,2,-8,0,-58
c1ccc(CN2CCC(NCc3ccc(N4CCOCC4)cc3)CC2)cc1,1,68*,0,-6
COc1ccc(/C=C(/C#N)C(=O)Nc2ccc(C)cc2C)cc1,0,19,1,-4
CSc1ccccc1C(=O)Nc1sc2c(c1C#N)CCN(C(C)=O)C2,-2,-8,0,46*
CC1=C(C(=O)Nc2ccc(Br)cn2)C(c2ccsc2)C2=C(CC(C)(C)CC2=O)N1 (configuration not stated),1,0,0,52*
COCCNC(=S)NNC(=O)c1ccccc1F,-1,-4,0,2
CCC(Sc1ccccc1C(=O)O)C(=O)O (configuration not stated),0,11,0,11
Cc1ccc(C(=O)Nc2ccc(O)c(C)c2)cc1,-5,-5,0,93*
Cc1nonc1C(=O)N/N=C/c1ccc(O)cc1O,-8,82*,-1,4
COc1ccc(-c2[nH]nc3nc(-c4ccc(N)nc4)ccc23)cc1OC,-1,6,2,-9
Nc1nc(NCc2cccc(C(F)(F)F)c2)cc(-c2ccccc2)n1,1,2,0,45*
SMILES,GPR151 activ,MITF primary,FBW7 act,TEAD-YAP block
Cc1ccc(CN2C(=O)CN(C3CCCCCC3)C(=O)C2c2ccc(C)cc2)cc1 (configuration not stated),-1,-3,0,5
Cn1c(COc2ccc(Cl)cc2)nnc1SCC(=O)NC(C)(C)C,-1,-2,0,-2
NC(=O)c1sc2nc3c(c(-c4cccs4)c2c1N)CCCCC3,1,-5,0,36*
CC(C)(C)c1ccc(CNC(=O)c2ccc(Oc3ccccc3)cc2)cc1,0,7,0,3
CC(C)NC(=O)C1CCN(C(=O)Nc2ccc(F)cc2)CC1,0,-1,0,10
c1ccc2c(-c3cc(NC4CC4)ncn3)csc2c1,-1,13,0,35*
O=C(COc1ncnc2ccc(Br)cc12)Nc1cc([N+](=O)[O-])ccc1F,2,0,0,9
CCn1ccc(=O)c2cc(OC)ccc21,0,7,0,-5
CC(=O)Nc1ccc(Nc2nc(-c3c(C)nn(C)c3C)nc3c2ncn3C2CCCCC2)cc1,0,-4,0,-27
O=C(O)c1cc2c3c(c1)C1CC=CC1C(c1ccc(Br)cc1)N3CC1CC=CC21 (configuration not stated),-1,72*,0,-6
COc1ccc2c(-c3ccccc3)cc(NCCCN(C)C)nc2c1,-1,68*,0,-13
Cc1ccc(OCCn2ccnc2)c(C)c1,-1,0,0,6
CC1=C(C#N)C(c2cccnc2)C2=C(N1)c1ccccc1C2=O (configuration not stated),0,-7,0,56*
Oc1ccc(CN2CCN(c3ccccc3F)CC2)c2cccnc12,1,20,-1,-2
COc1ccc(C(=O)NC(=S)N2CCN(c3ccc([N+](=O)[O-])cc3)CC2)cc1,0,17,0,-1
c1ccc(CCNc2c3c(nc4ccccc24)CCC3)cc1,0,-14,1,39*
COC(=O)c1ccc2c(c1)C1C=CCC1[C@@H](c1ccc(C(=O)O)cc1)N2 (some centres not stated),0,66*,-1,-3
CC(C)(C)OC(=O)N1CCCC(c2ccnc3cc(C(C)(C)C)nn23)C1 (configuration not stated),-1,9,2.1*,7
CCCc1nnc2sc(NC(=O)c3cc(OC)c(OC)c(OC)c3)nn12,0,15,1,6
Cc1cc(C)c(C#N)c(SCC(=O)NC23CC4CC(CC(C4)C2)C3)n1,1,0,0,3
COc1ccccc1C(=O)N/N=C/c1ccc([N+](=O)[O-])s1,-1,0,0,49*
Cc1ccc(C(=O)/C=C/Nc2ccc(O)cc2C)cc1,-1,11,0,40*
CC(C)(C)C1CCc2onc(C(=O)NC3CCCC3)c2C1 (configuration not stated),1,13,2.6*,0
CCCNc1ccnc(Nc2ccc(-n3ccnc3)cc2)n1,0,-6,0,-26
CCOC(=O)c1c(N)sc(C(=O)OC)c1CC(=O)OC,2,0,0,7
COC(=O)c1ccc2c(c1)C(=O)/C(=C/c1ccccc1OC)O2,2,-2,0,-3
O=C1CCCN1CCCNc1nc(Nc2ccccc2)nc2c1ncn2-c1ccsc1,1,9,0,65*
Cc1ccc(O)c(Nc2ncnc3ccc(Br)cc23)c1,1,2,0,-18
CC(=O)c1ccc(NC2c3ccccc3C(=O)N2Cc2ccco2)cc1 (configuration not stated),0,-14,1,8
